Results filed as inconclusive are left out. Calls of active or inactive are those of the source. Rule for the calls, unless noted: active = hit-call score of the fitted dose curve at least 0.9, where 1 is the maximum; inconclusive = response in the unintended direction; inactive = score below 0.9.

Experiment [1] is described as follows: ATG_TAL_CIS: Attagene CIS-FACTORIAL HepG2 Assay for human TAL Basal Promoter (AID 2282966; active = hit-call score of the fitted dose curve at least 0.9, where 1 is the maximum; inactive = score below 0.9;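 note: background control endpoint measuring basal TAL promoter reporter mRNA not a specific factor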). The settings on record: HepG2 Attagene cis-factorial TAL promoter reporter; actives raise or lower the signal. In short, it runs like this:
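Steps: transfect HepG2 with multiple reporter transcription units; dose 24 h; isolate RNA, reverse-transcribe, PCR-amplify, label with 6-FAM, digest with HpaI; resolve by capillary electrophoresis. Bidirectional fitting against DMSO baseline.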

Experiment [2] can be described thus: ATG_TGFb_CIS: Attagene CIS-FACTORIAL HepG2 Assay for human Transforming Growth Factor (TGF) (AID 2282967; active = hit-call score of the fitted dose curve at least 0.9, where 1 is the maximum; inactive = score below 0.9). The settings on record: HepG2 Attagene CIS TGFb reporter, mRNA transcription; actives raise or lower the signal. Summed up: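 Liver HepG2 line, cis-factorial reporter panel, 24 h dosing. Quantitation: RT-PCR products labeled with 6-FAM, cut with HpaI, resolved by capillary electrophoresis; DMSO-referenced bidirectional analysis.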

Experiment [3] in a line: ATG_VDRE_CIS: Attagene CIS-FACTORIAL HepG2 Assay for human Vitamin D Receptor Element (VDRE) (AID 2282968; active = hit-call score of the fitted dose curve at least 0.9, where 1 is the maximum; inactive = score below 0.9). To be noted: HepG2 VDRE cis-reporter transcription, actives raise or lower the signal. In short, it runs like this: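 Cell-based multiplexed reporter format in human liver HepG2 cells, 24 h post-dose. Fluorescence from capillary electrophoresis of reporter cDNA gives the signal, with DMSO as negative control and baseline.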

Experiment [4] concerns the target Steroid hormone receptor ERR1 (Homo sapiens) (UniProt P11474). The experiment can be described thus: ATG_ERRa_TRANS: Attagene TRANS-FACTORIAL HepG2 Assay for human Estrogen-Related Receptor alpha (ERRa) (AID 2282971). To be noted: HepG2 Attagene TRANS reporter, ERRa transactivation. In short, it runs like this:
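Signal gain relative to DMSO for an ERRa-Gal4 chimeric receptor, read as reporter mRNA by RT-PCR/capillary electrophoresis. Human HepG2 liver cells, transient multiplex reporter transfection, 24 h chemical exposure.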

Experiment [5] concerns the target X-box-binding protein 1 (Homo sapiens) (UniProt P17861). The experiment can be described thus: ATG_Xbp1_CIS: Attagene CIS-FACTORIAL HepG2 Assay for human X-box Binding Protein 1 (XBP1) (AID 2282972; active = hit-call score of the fitted dose curve at least 0.9, where 1 is the maximum; inactive = score below 0.9). The settings on record: HepG2 XBP1 cis-element reporter, Attagene multiplex; actives raise or lower the signal. Summed up:
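HepG2, transient MRTU transfection (cis-promoter driven), 24 h compound exposure. Total RNA → oligo(dT) RT → PCR → 6-FAM labeling → HpaI cut → CE. Bidirectional fit vs DMSO.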

Experiment [6] in a line: ATG_M_19_TRANS: Attagene TRANS-FACTORIAL HepG2 Assay for M19 Transcription Factor (Internal Marker) (AID 2282974). To be noted: HepG2 Attagene TRANS-FACTORIAL M19 internal marker reporter. In short, it runs like this:
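HepG2 cells transiently transfected with multiple GAL4-UAS reporter transcription units were exposed to chemicals for 24 h. Reporter mRNA was read by RT-PCR, 6-FAM primer extension, HpaI digestion and capillary electrophoresis; gain of signal fitted relative to DMSO.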

The nature of experiment [7]: ATG_GAL4_TRANS: Attagene TRANS-FACTORIAL HepG2 Assay for GAL4 (Internal Marker) (AID 2282976). The settings on record: HepG2 Attagene TRANS GAL4 internal marker reporter. Summed up: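 Liver HepG2 line bearing multiplexed GAL4-UAS reporter constructs; 24 h chemical treatment. Transcripts were quantified as fluorescent fragments on capillary electrophoresis after RT-PCR and HpaI cut, with activity fitted upward from DMSO.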

Experiment [8] deals with Estrogen-related receptor gamma (Homo sapiens) (UniProt P62508). Briefly: ATG_ERRg_TRANS: Attagene TRANS-FACTORIAL HepG2 Assay for human Estrogen-Related Receptor gamma (ERRg) (AID 2282977).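 Note: hits increase reporter signal over DMSO so potencies reflect activators.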 The settings on record: HepG2 Attagene TRANS reporter, ERRg transactivation. Summed up:
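HepG2 cells transiently transfected with multiplexed GAL4-UAS reporter units and chimeric NR-Gal4 constructs were exposed to test chemicals for 24 h. Reporter mRNA was measured by RT-PCR, 6-FAM primer extension, HpaI digestion and capillary electrophoresis; gain-of-signal versus DMSO.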

In experiment [9] the target is Glucocorticoid receptor (Homo sapiens) (UniProt P04150). The experiment can be described thus: ATG_GR_TRANS: Attagene TRANS-FACTORIAL HepG2 Assay for human Glucocorticoid Receptor (GR) (AID 2282978).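 Note: activators score as hits since higher reporter transcript over DMSO is fitted.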 The settings on record: HepG2 Attagene TRANS GR reporter, mRNA transcription. Summed up: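 HepG2 cells transiently transfected with multiplexed reporter units in which chimeric NR-GAL4 proteins drive GAL4-UAS reporters; 24 h compound exposure. Reporter mRNA measured by RT-PCR, 6-FAM labelling, HpaI digestion and capillary electrophoresis; gain-of-signal fitted versus DMSO.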
Glucocorticoid receptor (Homo sapiens), sequence (P04150 whole entry, looked up, the tested form may be a part): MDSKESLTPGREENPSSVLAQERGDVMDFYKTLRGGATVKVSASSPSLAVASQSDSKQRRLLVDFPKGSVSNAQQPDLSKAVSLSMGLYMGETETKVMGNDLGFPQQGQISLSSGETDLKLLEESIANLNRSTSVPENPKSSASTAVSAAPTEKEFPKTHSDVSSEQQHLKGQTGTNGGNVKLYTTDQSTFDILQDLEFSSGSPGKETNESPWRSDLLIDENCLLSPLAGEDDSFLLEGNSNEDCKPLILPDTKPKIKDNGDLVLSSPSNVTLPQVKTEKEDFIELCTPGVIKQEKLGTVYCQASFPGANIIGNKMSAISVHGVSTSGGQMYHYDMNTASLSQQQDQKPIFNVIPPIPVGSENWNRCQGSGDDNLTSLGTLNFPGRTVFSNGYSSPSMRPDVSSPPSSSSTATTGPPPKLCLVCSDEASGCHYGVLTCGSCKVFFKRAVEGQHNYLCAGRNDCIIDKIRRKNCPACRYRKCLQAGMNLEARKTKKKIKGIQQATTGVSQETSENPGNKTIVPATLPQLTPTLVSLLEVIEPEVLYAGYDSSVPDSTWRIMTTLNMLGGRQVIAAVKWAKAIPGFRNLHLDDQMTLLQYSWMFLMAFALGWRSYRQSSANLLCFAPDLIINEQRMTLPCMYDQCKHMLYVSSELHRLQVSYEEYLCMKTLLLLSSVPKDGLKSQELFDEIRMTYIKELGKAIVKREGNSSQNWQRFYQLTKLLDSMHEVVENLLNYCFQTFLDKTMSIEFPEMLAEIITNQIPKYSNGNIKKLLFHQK

In experiment [10] the target is Oxysterols receptor LXR-alpha (Homo sapiens) (UniProt Q13133). Briefly: ATG_LXRa_TRANS: Attagene TRANS-FACTORIAL HepG2 Assay for human Liver X Receptor alpha (LXRa) (AID 2282980). To be noted: HepG2 Attagene TRANS reporter, LXRa transactivation. Summed up: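 In this multiplexed TRANS system, compounds act on HepG2 cells carrying GAL4-UAS reporter units and a receptor-GAL4 fusion for 24 h. Induced reporter RNA is amplified, fluorescently labelled and sized by capillary electrophoresis, with DMSO as baseline.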
Oxysterols receptor LXR-alpha (Homo sapiens), sequence (Q13133 whole entry, looked up, the tested form may be a part): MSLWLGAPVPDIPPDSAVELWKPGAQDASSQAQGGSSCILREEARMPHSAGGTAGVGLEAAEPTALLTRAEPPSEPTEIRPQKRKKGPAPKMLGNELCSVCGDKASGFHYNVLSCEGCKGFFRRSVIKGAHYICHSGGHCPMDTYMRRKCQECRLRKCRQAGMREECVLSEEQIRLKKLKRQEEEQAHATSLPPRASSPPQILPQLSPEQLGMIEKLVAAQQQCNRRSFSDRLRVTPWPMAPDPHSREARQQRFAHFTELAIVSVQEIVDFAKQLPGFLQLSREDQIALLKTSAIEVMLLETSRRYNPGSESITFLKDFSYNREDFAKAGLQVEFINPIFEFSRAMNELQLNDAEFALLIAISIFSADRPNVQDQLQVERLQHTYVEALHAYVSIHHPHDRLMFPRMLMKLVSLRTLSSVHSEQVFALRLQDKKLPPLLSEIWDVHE

The target of experiment [11] is Oxysterols receptor LXR-beta (Homo sapiens) (UniProt P55055). The experiment can be described thus: ATG_LXRb_TRANS: Attagene TRANS-FACTORIAL HepG2 Assay for human Liver X Receptor beta (LXRb) (AID 2282981). To be noted: HepG2 Attagene TRANS GAL4-LXRb reporter, mRNA. Summed up: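 Gain-of-signal mRNA reporter endpoint, DMSO as negative control. Transiently transfected HepG2 cells carrying the NR-Gal4 chimera and GAL4-UAS reporter units were treated 24 h; transcripts quantified by RT-PCR and capillary electrophoresis fluorescence.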
Oxysterols receptor LXR-beta (Homo sapiens), sequence (P55055 whole entry, looked up, the tested form may be a part): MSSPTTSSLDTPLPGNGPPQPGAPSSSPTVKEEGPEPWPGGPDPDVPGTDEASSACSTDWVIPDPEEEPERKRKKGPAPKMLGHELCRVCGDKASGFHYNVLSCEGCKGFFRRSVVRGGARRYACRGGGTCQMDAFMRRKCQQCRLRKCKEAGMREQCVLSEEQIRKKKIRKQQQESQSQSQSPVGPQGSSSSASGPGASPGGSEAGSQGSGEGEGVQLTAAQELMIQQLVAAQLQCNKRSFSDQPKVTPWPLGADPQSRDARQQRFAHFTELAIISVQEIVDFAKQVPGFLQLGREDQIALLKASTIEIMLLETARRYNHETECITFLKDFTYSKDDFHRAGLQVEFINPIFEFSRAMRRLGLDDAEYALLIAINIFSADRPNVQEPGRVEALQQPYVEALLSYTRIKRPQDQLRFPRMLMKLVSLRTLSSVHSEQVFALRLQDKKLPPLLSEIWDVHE

Experiment [12] addresses Hepatocyte nuclear factor 4-alpha (Homo sapiens) (UniProt P41235). The experiment can be described thus: ATG_HNF4a_TRANS: Attagene TRANS-FACTORIAL HepG2 Assay for human Hepatocyte Nuclear Factor 4 alpha (HNF4a) (AID 2282982). To be noted: HepG2 HNF4a transactivation reporter, mRNA readout. In short, it runs like this: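 Gain-of-signal mRNA induction, relative to DMSO vehicle, was read after 24 h compound treatment of HepG2 cells bearing transfected GAL4-UAS reporters. Detection used RT-PCR, 6-FAM primer extension and capillary electrophoresis.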

Experiment [13] can be described thus: ATG_M_32_TRANS: Attagene TRANS-FACTORIAL HepG2 Assay for M32 Transcription Factor (Internal Marker) (AID 2282984).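 Note: transcript level of a background control reporter unit measured by RT-PCR and capillary electrophoresis.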 To be noted: HepG2 Attagene TRANS M32 internal marker reporter. In short, it runs like this:
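Capillary electrophoresis of 6-FAM-labelled reporter fragments gives the signal; data fitted for gain over DMSO negative control. Source: HepG2 cells bearing transient multiple reporter transcription units, 24 h exposure.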

For experiment [14], the target named is Transcriptional activator Myb (Homo sapiens) (UniProt P10242). Briefly: ATG_Myb_CIS: Attagene CIS-FACTORIAL HepG2 Assay for human Myeloblastosis (Myb) Proto-Oncogene Transcription Factor (AID 2282986; active = hit-call score of the fitted dose curve at least 0.9, where 1 is the maximum; inactive = score below 0.9). The settings on record: HepG2 Attagene CIS-FACTORIAL Myb reporter transcription; actives raise or lower the signal. Summed up: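 HepG2 cells were transiently transfected with cis-regulated multiple reporter transcription units reflecting endogenous Myb activity, then exposed to compound for 24 hours. Reporter mRNA was measured by RT-PCR with capillary electrophoresis; bidirectional fitting versus DMSO baseline.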
Transcriptional activator Myb (Homo sapiens), sequence (P10242 whole entry, looked up): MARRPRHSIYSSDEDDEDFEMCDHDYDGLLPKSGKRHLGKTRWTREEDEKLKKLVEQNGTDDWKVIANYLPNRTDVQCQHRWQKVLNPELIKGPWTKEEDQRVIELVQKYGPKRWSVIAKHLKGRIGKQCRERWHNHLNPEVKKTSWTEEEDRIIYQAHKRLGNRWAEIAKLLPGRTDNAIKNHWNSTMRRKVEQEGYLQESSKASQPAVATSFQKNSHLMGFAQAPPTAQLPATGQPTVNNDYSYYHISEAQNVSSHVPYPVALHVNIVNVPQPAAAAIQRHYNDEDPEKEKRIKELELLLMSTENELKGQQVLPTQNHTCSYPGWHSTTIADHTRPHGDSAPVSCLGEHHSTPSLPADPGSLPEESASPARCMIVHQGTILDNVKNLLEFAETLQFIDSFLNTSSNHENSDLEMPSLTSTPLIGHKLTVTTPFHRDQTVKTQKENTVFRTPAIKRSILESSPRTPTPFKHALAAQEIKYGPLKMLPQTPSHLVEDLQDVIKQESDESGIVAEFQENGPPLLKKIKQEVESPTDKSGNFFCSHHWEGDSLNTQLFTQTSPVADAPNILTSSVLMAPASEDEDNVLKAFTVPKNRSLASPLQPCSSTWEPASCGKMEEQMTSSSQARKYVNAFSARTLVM

For experiment [15], the target named is Nuclear respiratory factor 1 (Homo sapiens) (UniProt Q16656). Briefly: ATG_NRF1_CIS: Attagene CIS-FACTORIAL HepG2 Assay for human Nuclear Respiratory Factor 1 (NRF1) Orphan Gene (AID 2282987; active = hit-call score of the fitted dose curve at least 0.9, where 1 is the maximum; inactive = score below 0.9). The settings on record: HepG2 NRF1 cis-element reporter, Attagene multiplex; actives raise or lower the signal. In short, it runs like this: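 HepG2 cells transiently transfected with multiple reporter transcription units under cis-regulatory promoter control, so endogenous transcription-factor activity is read. After 24 h compound exposure, reporter mRNA quantified by RT-PCR, fluorescent labelling, HpaI digestion and capillary electrophoresis; bidirectional fitting versus DMSO.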
Nuclear respiratory factor 1 (Homo sapiens), sequence (Q16656 whole entry, looked up): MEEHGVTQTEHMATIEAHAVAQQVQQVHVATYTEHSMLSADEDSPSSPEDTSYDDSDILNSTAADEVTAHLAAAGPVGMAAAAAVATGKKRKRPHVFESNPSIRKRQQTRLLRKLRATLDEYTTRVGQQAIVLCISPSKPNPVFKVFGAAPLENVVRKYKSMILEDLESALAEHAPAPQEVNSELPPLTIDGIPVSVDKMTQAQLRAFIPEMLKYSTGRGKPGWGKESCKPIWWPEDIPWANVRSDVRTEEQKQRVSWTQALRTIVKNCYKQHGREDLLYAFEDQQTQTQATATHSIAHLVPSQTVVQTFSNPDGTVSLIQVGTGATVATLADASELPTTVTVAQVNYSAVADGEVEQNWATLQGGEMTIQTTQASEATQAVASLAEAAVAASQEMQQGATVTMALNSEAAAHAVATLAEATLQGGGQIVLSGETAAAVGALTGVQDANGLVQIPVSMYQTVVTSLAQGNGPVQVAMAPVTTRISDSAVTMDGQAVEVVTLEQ

Experiment [16] has as its target Bile acid receptor (Homo sapiens) (UniProt Q96RI1). The experiment can be described thus: ATG_FXR_TRANS: Attagene TRANS-FACTORIAL HepG2 Assay for Farnesoid X Receptor (FXR) (AID 2282979).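 Note: hits raise reporter mRNA above DMSO so AC50 marks FXR activation.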 The settings on record: HepG2 Attagene TRANS FXR-GAL4 reporter transcription. Summed up: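 After 24 h chemical treatment of transfected HepG2 cells, GAL4-UAS reporter transcripts driven by an exogenous FXR-GAL4 fusion were measured by RT-PCR and capillary electrophoresis. Increases over DMSO were fitted.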

Experiment [17] can be described thus: ATG_M_06_TRANS: Attagene TRANS-FACTORIAL HepG2 Assay for M06 Transcription Factor (Internal Marker) (AID 2282983). To be noted: HepG2 Attagene TRANS M06 internal marker reporter. In short, it runs like this: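 Internal-marker background readout from a multiplexed TRANS reporter system in HepG2; 24 h dosing; mRNA induction quantified by RT-PCR plus capillary electrophoresis fluorescence; DMSO as negative control and baseline.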

Experiment [18] deals with Nuclear receptor subfamily 4 group A member 2 (Homo sapiens) (UniProt P43354). The experiment can be described thus: ATG_NURR1_TRANS: Attagene TRANS-FACTORIAL HepG2 Assay for human Nuclear Receptor Related Protein 1 (NURR1) (AID 2282985). To be noted: HepG2 Attagene TRANS reporter, mRNA readout. In short, it runs like this:
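HepG2 / transient MRTU transfection / 24 h compound exposure / RT-PCR + CE fluorescence of reporter mRNA / gain-of-signal vs DMSO.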

Hepatocyte nuclear factor 4-alpha (Homo sapiens), sequence (P41235 whole entry, looked up, the tested form may be a part): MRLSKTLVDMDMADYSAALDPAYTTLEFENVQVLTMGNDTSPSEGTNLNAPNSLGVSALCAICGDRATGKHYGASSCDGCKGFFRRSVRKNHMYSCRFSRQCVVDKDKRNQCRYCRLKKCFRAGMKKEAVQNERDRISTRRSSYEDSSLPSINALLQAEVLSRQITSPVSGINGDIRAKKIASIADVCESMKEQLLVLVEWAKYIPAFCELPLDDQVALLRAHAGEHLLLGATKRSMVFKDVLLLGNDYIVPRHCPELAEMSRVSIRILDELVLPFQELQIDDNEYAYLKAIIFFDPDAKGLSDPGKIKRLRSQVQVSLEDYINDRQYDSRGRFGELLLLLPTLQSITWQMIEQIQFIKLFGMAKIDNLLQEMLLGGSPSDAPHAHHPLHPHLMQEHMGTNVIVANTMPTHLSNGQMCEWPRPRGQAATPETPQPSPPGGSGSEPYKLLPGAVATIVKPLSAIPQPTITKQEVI
Nuclear receptor subfamily 4 group A member 2 (Homo sapiens), sequence (P43354 whole entry, looked up): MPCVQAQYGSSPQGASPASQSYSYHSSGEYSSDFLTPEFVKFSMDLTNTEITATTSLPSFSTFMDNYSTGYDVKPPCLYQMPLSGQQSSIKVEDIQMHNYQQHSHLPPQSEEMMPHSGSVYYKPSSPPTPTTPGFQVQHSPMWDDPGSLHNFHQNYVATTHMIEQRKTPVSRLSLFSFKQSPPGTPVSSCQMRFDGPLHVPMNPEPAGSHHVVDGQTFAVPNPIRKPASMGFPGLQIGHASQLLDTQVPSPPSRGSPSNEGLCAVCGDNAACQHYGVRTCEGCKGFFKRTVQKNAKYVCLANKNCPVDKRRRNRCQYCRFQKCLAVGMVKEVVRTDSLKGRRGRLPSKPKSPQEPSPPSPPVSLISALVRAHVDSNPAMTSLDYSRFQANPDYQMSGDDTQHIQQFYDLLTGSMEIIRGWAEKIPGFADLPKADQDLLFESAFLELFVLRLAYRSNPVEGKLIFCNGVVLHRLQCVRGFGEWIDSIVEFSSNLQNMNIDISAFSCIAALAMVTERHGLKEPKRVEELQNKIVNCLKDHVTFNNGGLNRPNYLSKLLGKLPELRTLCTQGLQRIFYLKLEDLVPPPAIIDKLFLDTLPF
X-box-binding protein 1 (Homo sapiens), sequence (P17861 whole entry, looked up): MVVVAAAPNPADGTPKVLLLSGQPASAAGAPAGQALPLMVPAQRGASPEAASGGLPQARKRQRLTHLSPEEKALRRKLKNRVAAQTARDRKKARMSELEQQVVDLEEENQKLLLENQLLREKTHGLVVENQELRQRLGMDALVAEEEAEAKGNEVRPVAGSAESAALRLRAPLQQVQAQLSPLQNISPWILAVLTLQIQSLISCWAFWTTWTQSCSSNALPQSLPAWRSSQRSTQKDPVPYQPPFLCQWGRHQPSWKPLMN
Bile acid receptor (Homo sapiens), sequence (Q96RI1 whole entry, looked up, the tested form may be a part): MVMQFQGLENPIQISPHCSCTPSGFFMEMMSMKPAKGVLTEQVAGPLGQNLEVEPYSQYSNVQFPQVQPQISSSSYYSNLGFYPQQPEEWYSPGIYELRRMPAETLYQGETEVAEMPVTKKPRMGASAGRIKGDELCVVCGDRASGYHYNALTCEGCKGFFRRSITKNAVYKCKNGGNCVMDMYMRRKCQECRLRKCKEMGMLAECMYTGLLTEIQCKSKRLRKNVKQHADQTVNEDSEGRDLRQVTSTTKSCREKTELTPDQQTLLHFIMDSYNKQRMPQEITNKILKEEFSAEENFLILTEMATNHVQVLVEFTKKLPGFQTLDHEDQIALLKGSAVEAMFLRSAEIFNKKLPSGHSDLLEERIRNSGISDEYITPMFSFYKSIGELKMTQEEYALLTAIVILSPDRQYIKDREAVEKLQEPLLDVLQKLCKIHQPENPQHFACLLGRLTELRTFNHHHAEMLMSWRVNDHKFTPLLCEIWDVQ

As to `CCCOC(=O)CCCCC(=O)OCCC`, the call in experiment [1], in [2], in experiment [3], in experiment [4], in experiment [5] and in experiment [6] was inactive. The compound was classed as inactive in [7], in experiment [8], in experiment [9], in experiment [10], in experiment [11] and in experiment [12]. Also, the outcome in experiment [13], in experiment [14] and in experiment [15] was inactive.
Regarding `COCC(C)N` (stereo unspecified), the outcome in experiment [1], in experiment [2], in experiment [3], in experiment [5], in [6] and in experiment [16] was inactive. Further, the result in experiment [10], in experiment [17], in experiment [13], in experiment [18], in [14] and in experiment [15] was inactive.
Regarding `CC1=NC(C)OC1C` (stereo unspecified), the result in experiment [1], in experiment [2], in experiment [5], in experiment [6], in [9] and in experiment [11] was inactive. For the same compound, the compound was classed as inactive in experiment [12], in experiment [13], in experiment [18], in [14] and in experiment [15]. Moreover, the half-maximal activity concentration (AC50) in experiment [3] was 9.63 µM (active).
Turning to `CCOc1nc(F)cc2nc(S(=O)(=O)Nc3c(Cl)cccc3C(=O)OC)nn12`, the outcome in [1], in [2], in [5], in experiment [7], in experiment [9] and in [16] was inactive. Further, the result in experiment [11], in experiment [12], in experiment [17], in experiment [14] and in experiment [15] was inactive. For the same compound, in experiment [3], the AC50 is 16.6 µM (active).
In the case of `Cc1ccc([N+](=O)[O-])cc1S(=O)(=O)O`, the outcome in experiment [1], in experiment [2], in experiment [3], in experiment [5], in experiment [6] and in [9] was inactive. The compound was classed as inactive in experiment [10], in experiment [11], in experiment [12] and in experiment [18]. Moreover, the half-maximal activity concentration (AC50) in [14] was 191 µM (active).
As for `c1c[nH]cn1`, the outcome in [1], in [2], in experiment [3], in experiment [5], in experiment [6] and in experiment [7] was inactive. Further, the outcome in experiment [12], in experiment [14] and in experiment [15] was inactive.

For the origin of these results see PubChem BioAssay (EPA / NIEHS).
